Eleven compounds from ChEMBL document CHEMBL5724796, “Tm Shift (DSF) assay results for EUbOPEN Chemogenomics Library” (2024) can be followed below.

Common to all, as to settings: Compound concentration 20.0 uM
In experiment [1] the target is Tyrosine-protein kinase ABL1 (Homo sapiens) (UniProt P00519).
Experiment [2] has as its target Bromodomain-containing protein 4 (Homo sapiens) (UniProt O60885).
Experiment [3] concerns the target Cyclin-dependent kinase 2 (Homo sapiens) (UniProt P24941).
Experiment [4] deals with Casein kinase I isoform delta (Homo sapiens) (UniProt P48730).
The target in experiment [5] is Glycogen synthase kinase-3 beta (Homo sapiens) (UniProt P49841).
In experiment [6] the target is Mitogen-activated protein kinase 1 (Homo sapiens) (UniProt P28482).
In experiment [7] the target is T1, Aurora kinase A (Homo sapiens) (UniProt O14965).
T1 sequence (whole entry): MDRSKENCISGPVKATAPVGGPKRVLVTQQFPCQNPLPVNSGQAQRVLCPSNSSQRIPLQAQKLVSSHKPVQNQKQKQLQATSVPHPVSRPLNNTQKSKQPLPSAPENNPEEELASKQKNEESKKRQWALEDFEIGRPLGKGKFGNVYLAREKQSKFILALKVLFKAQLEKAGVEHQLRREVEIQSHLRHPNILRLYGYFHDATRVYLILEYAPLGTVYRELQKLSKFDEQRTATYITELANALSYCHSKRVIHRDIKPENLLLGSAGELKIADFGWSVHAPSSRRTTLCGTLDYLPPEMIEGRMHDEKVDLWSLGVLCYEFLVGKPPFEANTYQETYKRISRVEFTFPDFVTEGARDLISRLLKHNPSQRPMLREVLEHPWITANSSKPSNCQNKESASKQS

Experiment [8] concerns the target T2, Transcription intermediary factor 1-alpha (Homo sapiens) (UniProt O15164).
T2 sequence (whole entry): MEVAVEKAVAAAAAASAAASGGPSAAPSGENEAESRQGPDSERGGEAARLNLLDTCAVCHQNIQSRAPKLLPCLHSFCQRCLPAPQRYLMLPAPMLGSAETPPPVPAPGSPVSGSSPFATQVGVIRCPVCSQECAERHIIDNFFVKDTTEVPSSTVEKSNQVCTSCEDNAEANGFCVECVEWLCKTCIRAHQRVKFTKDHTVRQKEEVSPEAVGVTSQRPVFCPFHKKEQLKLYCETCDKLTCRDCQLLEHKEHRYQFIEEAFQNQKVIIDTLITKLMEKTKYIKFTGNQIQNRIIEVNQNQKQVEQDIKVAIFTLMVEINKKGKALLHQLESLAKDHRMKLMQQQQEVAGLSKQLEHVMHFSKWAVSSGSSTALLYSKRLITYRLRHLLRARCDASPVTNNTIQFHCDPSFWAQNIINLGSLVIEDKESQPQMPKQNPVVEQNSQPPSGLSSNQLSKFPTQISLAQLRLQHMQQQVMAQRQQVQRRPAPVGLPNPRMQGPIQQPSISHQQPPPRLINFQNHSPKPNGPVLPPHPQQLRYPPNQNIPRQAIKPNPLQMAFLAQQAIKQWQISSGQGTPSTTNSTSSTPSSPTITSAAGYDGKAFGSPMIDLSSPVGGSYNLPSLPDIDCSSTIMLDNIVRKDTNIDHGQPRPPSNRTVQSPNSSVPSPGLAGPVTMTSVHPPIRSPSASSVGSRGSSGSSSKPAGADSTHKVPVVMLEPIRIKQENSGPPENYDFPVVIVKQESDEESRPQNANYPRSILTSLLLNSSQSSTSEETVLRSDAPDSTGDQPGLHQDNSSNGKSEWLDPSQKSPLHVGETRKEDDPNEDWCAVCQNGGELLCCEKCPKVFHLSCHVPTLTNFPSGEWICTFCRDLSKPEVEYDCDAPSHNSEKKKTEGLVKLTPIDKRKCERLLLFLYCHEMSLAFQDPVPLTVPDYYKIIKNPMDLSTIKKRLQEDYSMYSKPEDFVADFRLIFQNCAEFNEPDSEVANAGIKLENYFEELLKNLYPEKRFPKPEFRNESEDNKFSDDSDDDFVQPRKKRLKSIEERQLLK

The structures appear in SMILES notation.

Sequence of Casein kinase I isoform delta (Homo sapiens) (P48730 whole entry, looked up, canonical isoform): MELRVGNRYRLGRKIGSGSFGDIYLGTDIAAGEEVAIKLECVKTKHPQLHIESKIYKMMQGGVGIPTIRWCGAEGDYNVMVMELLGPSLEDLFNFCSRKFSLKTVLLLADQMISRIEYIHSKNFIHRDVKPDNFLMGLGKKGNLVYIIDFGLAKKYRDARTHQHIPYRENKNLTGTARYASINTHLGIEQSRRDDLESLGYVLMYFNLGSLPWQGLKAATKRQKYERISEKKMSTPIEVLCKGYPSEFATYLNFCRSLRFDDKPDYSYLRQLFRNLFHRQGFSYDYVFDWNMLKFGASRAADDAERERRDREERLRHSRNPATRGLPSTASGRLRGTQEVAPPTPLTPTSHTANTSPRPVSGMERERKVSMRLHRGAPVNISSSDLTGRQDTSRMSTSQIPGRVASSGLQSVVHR
Sequence of Glycogen synthase kinase-3 beta (Homo sapiens) (P49841 whole entry, looked up): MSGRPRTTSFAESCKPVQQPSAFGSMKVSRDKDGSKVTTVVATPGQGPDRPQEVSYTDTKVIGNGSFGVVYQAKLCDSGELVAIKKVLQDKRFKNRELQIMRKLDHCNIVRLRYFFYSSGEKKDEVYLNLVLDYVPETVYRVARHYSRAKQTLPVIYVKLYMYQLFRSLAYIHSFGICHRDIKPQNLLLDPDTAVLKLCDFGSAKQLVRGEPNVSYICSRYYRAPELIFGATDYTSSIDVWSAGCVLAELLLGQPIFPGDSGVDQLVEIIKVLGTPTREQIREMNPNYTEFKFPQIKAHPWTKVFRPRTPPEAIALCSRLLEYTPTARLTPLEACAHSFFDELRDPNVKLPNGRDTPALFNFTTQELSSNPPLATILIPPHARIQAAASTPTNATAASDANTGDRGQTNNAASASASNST
Sequence of Mitogen-activated protein kinase 1 (Homo sapiens) (P28482 whole entry): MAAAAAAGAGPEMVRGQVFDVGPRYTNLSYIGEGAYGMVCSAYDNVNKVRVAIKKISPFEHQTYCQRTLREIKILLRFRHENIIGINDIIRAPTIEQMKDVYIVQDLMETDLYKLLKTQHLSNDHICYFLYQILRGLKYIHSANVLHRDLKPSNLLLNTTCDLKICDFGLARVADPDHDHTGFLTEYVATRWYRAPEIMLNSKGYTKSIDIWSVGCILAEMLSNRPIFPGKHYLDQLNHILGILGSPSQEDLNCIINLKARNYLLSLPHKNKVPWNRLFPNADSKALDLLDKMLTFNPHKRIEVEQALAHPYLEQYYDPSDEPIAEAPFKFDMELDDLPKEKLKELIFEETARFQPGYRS
Sequence of Tyrosine-protein kinase ABL1 (Homo sapiens) (P00519 whole entry): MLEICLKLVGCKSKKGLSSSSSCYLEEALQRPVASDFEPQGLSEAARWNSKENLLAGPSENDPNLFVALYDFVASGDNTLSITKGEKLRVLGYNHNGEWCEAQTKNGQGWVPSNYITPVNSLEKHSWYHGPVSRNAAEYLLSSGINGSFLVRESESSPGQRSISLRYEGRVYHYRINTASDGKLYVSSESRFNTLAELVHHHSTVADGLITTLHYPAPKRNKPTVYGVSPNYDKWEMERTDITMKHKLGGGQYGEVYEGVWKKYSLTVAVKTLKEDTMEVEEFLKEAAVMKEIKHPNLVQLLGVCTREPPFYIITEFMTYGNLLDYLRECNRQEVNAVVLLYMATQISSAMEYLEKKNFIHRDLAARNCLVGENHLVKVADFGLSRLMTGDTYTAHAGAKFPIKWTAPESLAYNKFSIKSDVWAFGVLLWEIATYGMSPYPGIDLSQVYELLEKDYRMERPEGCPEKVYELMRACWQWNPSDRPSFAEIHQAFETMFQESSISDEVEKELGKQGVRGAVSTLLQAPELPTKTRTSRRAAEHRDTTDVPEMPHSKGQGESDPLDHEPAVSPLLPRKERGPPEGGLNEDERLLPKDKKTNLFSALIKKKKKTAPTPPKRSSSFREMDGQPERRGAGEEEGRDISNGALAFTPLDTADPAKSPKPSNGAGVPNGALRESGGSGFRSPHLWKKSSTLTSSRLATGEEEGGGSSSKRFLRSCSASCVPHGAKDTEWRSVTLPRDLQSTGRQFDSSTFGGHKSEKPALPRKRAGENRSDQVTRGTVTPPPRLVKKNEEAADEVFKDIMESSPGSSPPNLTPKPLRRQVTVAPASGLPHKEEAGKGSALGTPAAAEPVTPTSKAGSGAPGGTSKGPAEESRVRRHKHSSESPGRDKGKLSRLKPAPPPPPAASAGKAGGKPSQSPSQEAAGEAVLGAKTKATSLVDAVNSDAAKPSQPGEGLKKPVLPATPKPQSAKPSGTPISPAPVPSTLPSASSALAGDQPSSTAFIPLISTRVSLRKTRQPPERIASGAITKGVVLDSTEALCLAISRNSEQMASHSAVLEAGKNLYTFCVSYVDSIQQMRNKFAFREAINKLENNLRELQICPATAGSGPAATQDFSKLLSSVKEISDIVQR

For orientation: ΔTm means the shift of the melting midpoint relative to a reference. Regarding `COc1cc(C)[nH]c(=O)c1CNC(=O)c1c(C)n([C@H](C)C2CCN(CC(F)(F)F)CC2)c2ccccc12`, the ΔTm in experiment [1] was 0.27 °C; in experiment [2] it was -2.03 °C; in experiment [3], -0.09 °C; in experiment [4], 0.08 °C; in experiment [5], -0.64 °C; in experiment [6] it was -0.27 °C. In addition, the ΔTm in experiment [7] was 0.25 °C; in experiment [8] it was -1.56 °C.
As for `Nc1cccc(CNC(=O)c2ccc(Oc3ccc(OCc4cccc(F)c4)cc3)nc2)c1`, the ΔTm is 1.07 °C in experiment [1]; -0.91 °C in experiment [2]; 0.38 °C in experiment [3]; -0.56 °C in experiment [4]; 1.13 °C in experiment [5]; -0.86 °C in experiment [6]. Besides, the ΔTm in experiment [7] is -1.57 °C; in experiment [8], 0.24 °C.
In the case of `CS(=O)(=O)Nc1ccc(-c2coc3cc(OCc4cccc(C(=O)O)c4)ccc3c2=O)cc1`, the ΔTm in experiment [1] was -0.03 °C; in experiment [2], 0.08 °C; in experiment [3], 0.07 °C; in experiment [4], -0.49 °C; in experiment [5], -0.46 °C; in experiment [6], 0.64 °C. The ΔTm in experiment [7] was -0.26 °C; in experiment [8], 0.89 °C.
With `CN1[C@@H]2CC[C@H]1C[C@@H](OC(c1ccc(F)cc1)c1ccc(F)cc1)C2`, the ΔTm was 0.58 °C in experiment [1]; -2.87 °C in experiment [2]; 0.08 °C in experiment [3]; -0.16 °C in experiment [4]; -0.54 °C in experiment [5]; 0.11 °C in experiment [6]. The thermal shift (ΔTm) in experiment [7] is -2.6 °C; in experiment [8], -0.2 °C.
As to `O=C(N1CCCC[C@@H]1Cc1ccccc1)n1cc(-c2ccc(-c3ccccc3)cc2)nn1`, the ΔTm is 0.24 °C in experiment [1]; -2.3 °C in experiment [2]; 0.21 °C in experiment [3]; -1.21 °C in experiment [4]; -0.59 °C in experiment [5]; -0.45 °C in experiment [6]. For the same compound, the values for the ΔTm in experiment [7] and in experiment [8] were -2.78 °C and 2.73 °C, respectively.
Turning to `CNC(=O)c1cc(C(=O)NC2CC2)cn(Cc2ccccc2)c1=O`, the ΔTm in experiment [1] was 0.09 °C; in experiment [2] it was -0.92 °C; in experiment [3] it was 0.1 °C; in experiment [4], -0.13 °C; in experiment [5], -0.62 °C; in experiment [6], 0.15 °C. In addition, the ΔTm in experiment [7] was -2.45 °C; in experiment [8], 0.41 °C.
As for `COc1ccc(N(C(=O)Oc2c(C)cccc2C)c2ccnc(Nc3ccc(N4CCN(C)CC4)cc3)n2)c(OC)c1`, the shift in melting temperature (ΔTm) is 9.28 °C in experiment [1]; -0.9 °C in experiment [2]; 0.75 °C in experiment [3]; 0.09 °C in experiment [4]; 1.59 °C in experiment [5]; 0.08 °C in experiment [6]. Also, the shift in melting temperature (ΔTm) in experiment [7] was 0.66 °C; in experiment [8], -0.91 °C.
On to `O=C(O)C1=CCCN(CCOC(c2ccc(C(F)(F)F)cc2)c2ccc(C(F)(F)F)cc2)C1`, for which the ΔTm in experiment [1] is 0.71 °C; in experiment [2], -3.83 °C; in experiment [3], -0.13 °C; in experiment [4], -0.26 °C; in experiment [5] it was -0.54 °C; in experiment [6], 0.12 °C. Further, the ΔTm in experiment [7] was -2.7 °C; in experiment [8], 0.08 °C.
For the compound `C=Cc1cc(C(=O)Nc2ccc(C(=N)N)cc2)c(-c2ccc(C(=O)NCC3CC3)nc2C(=O)O)cc1OC`, the thermal shift (ΔTm) in experiment [1] was 0.26 °C; in experiment [2] it was -1.29 °C; in experiment [3], 0.57 °C; in experiment [4], 0.02 °C; in experiment [5], -0.41 °C; in experiment [6], 0.21 °C. For the same compound, the ΔTm is -1.17 °C in experiment [7] and 0.42 °C in experiment [8].
For the compound `C[C@]12CC[C@@H]3c4ccc(O)cc4C[C@@H](CCCCCCCCC[S+]([O-])CCCC(F)(F)C(F)(F)F)[C@H]3[C@@H]1CC[C@@H]2O` (some centres not stated), the ΔTm was -4.09 °C in experiment [1]; -2.93 °C in experiment [2]; 0 °C in experiment [3]; -4.77 °C in experiment [4]; 0.72 °C in experiment [5]; -12 °C in experiment [6]. The ΔTm in experiment [7] is -0.16 °C.
On to `N[C@H]1CC[C@H](N[C@@H]2C[C@H]2c2ccccc2)CC1`, for which the thermal shift (ΔTm) in experiment [1] was 0.04 °C; in experiment [2], -1.89 °C; in experiment [3], 0.04 °C; in experiment [4], -0.14 °C; in experiment [5], -0.74 °C; in experiment [6] it was 0 °C. In addition, the values for the ΔTm in experiment [7] and in experiment [8] were -1.42 °C and 0.93 °C, respectively.
